# SIRT5 inh: sirtuin-5 (human) deacylase inhibition; Q9NXA8; AID 652115; 1.1% of 330,000 active; Purified SirT5, succinyl-peptide AMC, trypsin-coupled fluorescence; inhibition, % at 15 µM; in the data active means inhibition above about 15%
# SUMO HTRF inh: SUMOylation inhibition; inhibition, % at 35 µM; 0.36% of 290,000 active; AID 2006; P63279; HTRF SUMOylation assay, SAE1/SAE2 + UBC9, in vitro; in the data active means inhibition above about 50%, passing the limit was not always enough
# NSD2 HMT inh: inhibitors of human histone methyltransferase NSD2 | NSD2 peptide methylation, AlphaScreen, 120 min | inhibition, % at 12.5 µM | 0.54% of 310,000 active; in the data active means inhibition above about 50%
# Target sequence (O96028 whole entry, looked up): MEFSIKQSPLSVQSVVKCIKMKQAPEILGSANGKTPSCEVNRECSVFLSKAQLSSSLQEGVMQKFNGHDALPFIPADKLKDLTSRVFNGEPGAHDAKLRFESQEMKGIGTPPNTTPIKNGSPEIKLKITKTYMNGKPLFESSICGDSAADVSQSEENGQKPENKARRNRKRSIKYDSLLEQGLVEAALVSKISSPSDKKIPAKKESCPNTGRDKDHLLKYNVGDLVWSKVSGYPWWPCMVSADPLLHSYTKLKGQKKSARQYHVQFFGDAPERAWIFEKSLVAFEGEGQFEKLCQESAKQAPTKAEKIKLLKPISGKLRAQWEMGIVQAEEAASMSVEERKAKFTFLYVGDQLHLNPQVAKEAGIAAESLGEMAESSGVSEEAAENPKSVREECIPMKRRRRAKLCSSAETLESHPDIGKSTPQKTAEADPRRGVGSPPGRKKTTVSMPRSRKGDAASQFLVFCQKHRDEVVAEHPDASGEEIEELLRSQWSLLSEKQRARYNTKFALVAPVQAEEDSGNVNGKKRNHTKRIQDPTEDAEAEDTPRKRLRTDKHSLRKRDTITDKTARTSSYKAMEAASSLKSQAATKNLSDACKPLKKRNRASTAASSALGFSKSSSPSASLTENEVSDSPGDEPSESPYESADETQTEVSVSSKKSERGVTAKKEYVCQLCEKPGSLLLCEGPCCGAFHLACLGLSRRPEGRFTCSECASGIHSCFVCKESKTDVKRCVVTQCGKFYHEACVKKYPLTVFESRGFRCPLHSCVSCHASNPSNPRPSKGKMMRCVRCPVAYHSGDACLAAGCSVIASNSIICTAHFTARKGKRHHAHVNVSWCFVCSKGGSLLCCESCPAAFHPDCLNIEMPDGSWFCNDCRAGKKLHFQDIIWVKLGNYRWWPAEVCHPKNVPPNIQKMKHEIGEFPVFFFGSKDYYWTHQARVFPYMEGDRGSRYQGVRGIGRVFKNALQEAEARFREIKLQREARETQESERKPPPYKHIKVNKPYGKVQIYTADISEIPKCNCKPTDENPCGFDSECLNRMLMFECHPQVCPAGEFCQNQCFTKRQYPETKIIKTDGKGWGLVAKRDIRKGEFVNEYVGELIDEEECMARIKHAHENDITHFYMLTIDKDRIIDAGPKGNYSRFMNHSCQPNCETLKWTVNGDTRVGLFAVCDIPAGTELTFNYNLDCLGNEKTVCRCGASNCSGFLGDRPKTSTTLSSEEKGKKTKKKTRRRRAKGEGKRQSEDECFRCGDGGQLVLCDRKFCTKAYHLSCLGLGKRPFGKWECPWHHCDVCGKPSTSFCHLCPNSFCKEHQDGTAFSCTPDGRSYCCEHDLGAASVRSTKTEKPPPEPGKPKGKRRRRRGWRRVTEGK
# CASP6 VEID inh: inhibitors of human caspase-6; P55212; purified caspase-6, Z-VEID-R110 cleavage fluorescence; inhibition, % at 12.5 µM; 0.53% of 350,000 active; AID 686996;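 active means mean inhibition across replicates at least about 35%, with every replicate also reaching that limit, limit read from the data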;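 further: 0% = median of neutral control wells and 100% = no fluorescence left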
# The depositor's hits bear a star; ? = inconclusive; · = no result shown; ! = not active in a repeat. Only some compounds are listed: those with a hit (about 1.6% of all), similar ones and a draw of the others.
SMILES,SIRT5 inh,SUMO HTRF inh,NSD2 HMT inh,CASP6 VEID inh
CCC1C(=O)N=C(SCC(=O)Nc2nc3ccccc3s2)NC1=O (stereo unspecified),9,13,3,40*
O=C(CN1C(=O)NC2(CCCC2)C1=O)Nc1ccc(S(=O)(=O)N2CCOCC2)cc1,18*,5,-5,1
C[C@@H]1CN([C@@H](C)CO)C(=O)CCCn2cc(nn2)CO[C@@H]1CN(C)Cc1ccc(-c2ccccc2)cc1,-2,·,·,-5
C[C@H]1CCCCO[C@@H](CN(C)Cc2ccc(C(F)(F)F)cc2)[C@@H](C)CN([C@@H](C)CO)C(=O)c2cc(NS(=O)(=O)c3cccs3)ccc2O1,14,·,·,0
C[C@H](CO)N1C[C@H](C)[C@@H](CN(C)CC2CC2)Oc2c(NC(=O)NC3CCCCC3)cccc2C1=O,4,·,·,-2
O=C(O)/C(=C\c1cccc([N+](=O)[O-])c1)c1ccc(S(=O)(=O)N2CCCCC2)s1,1,23,4,41*
Cc1c(F)cccc1NC(=O)CCCCCC1NC(=O)NC1C (stereo unspecified),4,-15,·,-5
COCCn1c(SCCN2CCOCC2)nc2c1c(=O)[nH]c(=O)n2C,-4,11,·,36*
O=C(N/N=C\C=C\c1ccco1)c1cc(-c2ccc3ccccc3c2)n[nH]1,-6,51*,7,0
Cn1c(C(=O)O)cc2c(=O)n3ccccc3nc21,-43,?,·,0
CN1CCN(C(=O)C[C@@H]2CC[C@@H]3[C@H](COC[C@@H](O)CN3C(=O)C3CC3)O2)CC1,-7,·,·,6
C/C=C/c1cnc2c(c1)C(=O)N([C@@H](C)CO)C[C@@H](C)[C@H](CN(C)Cc1ccncc1)O2,-1,·,·,-1
COc1ccc(CC(=O)Nc2ccc(C(=O)NCC(C)C)cc2)cc1,18*,13,-1,3
CCCNC(=O)N1CCC2(CC1)CN(C(=O)NC1CCCC1)[C@H](CO)c1[nH]c3cc(OC)ccc3c12,5,·,·,-2
O=C(Nc1cc(F)ccc1F)N1CCCCN2[C@H](CO)[C@H](c3ccc(-c4ccccc4)cc3)[C@H]2C1,29*,·,·,-1
C[C@H]1CN([C@@H](C)CO)C(=O)Cc2cc(NC(=O)Nc3ccc(C(F)(F)F)cc3)ccc2O[C@H]1CN(C)Cc1ccc2c(c1)OCO2,0,·,·,-1
Fc1cccc(F)c1-c1nc(-c2ccncc2)no1,20*,15,-3,·
O=C(C[C@@H]1C[C@H]2c3cc(NC(=O)c4cccnc4)ccc3O[C@H]2[C@H](CO)O1)NC1CCCC1,-5,·,·,2
C[C@H](CO)N1C[C@H](C)[C@@H](CN(C)C(=O)c2ccncc2)OCc2cnnn2CCCC1=O,1,·,·,39*!
C/C=C/c1ccc2c(c1)O[C@H](CN(C)C(=O)c1ccccc1F)[C@@H](C)CN([C@H](C)CO)S2(=O)=O,-1,·,·,-1
O=C(c1cc(COc2ccc(F)cc2Cl)on1)N1CC[C@@H]2CCCC[C@H]2C1,34*,-2,-1,-3
COc1ccc2c3c(n(C)c2c1)[C@@H](CO)N(C(=O)Nc1ccc(F)cc1)CC31CN(C(=O)NC2CCCC2)C1,3,·,·,3
O=c1c2ccccc2nc(/C=C/c2cccnc2)n1Cc1ccccc1,-2,82*,-2,46*
C[C@@H]1CN([C@H](C)CO)C(=O)Cc2cc(NC(=O)c3ccncc3)ccc2O[C@H]1CN(C)Cc1ccc(Cl)c(Cl)c1,1,·,·,-4
CCCc1nc(NCCCOCC)c2nnn(Cc3ccccc3)c2n1,17*,-1,-1,-2
SMILES,SIRT5 inh,SUMO HTRF inh,NSD2 HMT inh,CASP6 VEID inh
CO[C@H]1CN(C)C(=O)c2ccc(NC(=O)NC(C)C)cc2OC[C@@H](C)N(S(C)(=O)=O)C[C@@H]1C,-9,·,·,·
O=S(c1cc(Cl)cc(Cl)c1O)c1cc(Cl)cc(Cl)c1O,1,·,·,18
C[C@H](CO)N1C[C@H](C)[C@@H](CN(C)S(=O)(=O)c2ccc3c(c2)OCCCO3)OCc2cn(nn2)CCCC1=O,-1,·,·,47*!
Cc1ccccc1S(=O)(=O)N1CC(=O)N2[C@@H](CO)[C@H](c3ccc(C#CCC4CCCC4)cc3)[C@@H]2C1,16*,·,·,-3
CC(C)(C)OC(=O)N(CCc1ccccc1)Cc1ccc(OCc2cccc(NC(=O)C3CCC3)c2)cc1,·,·,·,2
C/C=C/c1cnc2c(c1)C(=O)N([C@H](C)CO)C[C@H](C)[C@H](CN(C)C(=O)C1CCCCC1)O2,-2,·,·,-1
CO[C@H]1CN(C)C(=O)c2ccc(NS(=O)(=O)c3ccc(C)cc3)cc2OC[C@@H](C)NC[C@H]1C,-4,·,·,0
COc1ccc(S(=O)(=O)N(C)C[C@@H]2Oc3ccc(NC(=O)Nc4ccc(F)cc4)cc3C(=O)N([C@H](C)CO)C[C@@H]2C)cc1,18*,·,·,1
CN(C)C(=O)c1cccc(-c2ccc(C3[C@@H]4CN(C(=O)c5ccccn5)C[C@H]3N4)cc2)c1 (stereo partly specified),22*!,·,·,2
COc1ccc2c([N+](=O)[O-])c(Cl)[nH]c2c1,-1,16,·,63*
Cc1ccc(NC2=C(NCCO)C(=O)c3ccccc3C2=O)cc1,·,38,65*,·
COc1cc(/C=C/C(=O)OCC(=O)Nc2sc3c(c2C#N)CCC(C)C3)ccc1OCC#N (stereo unspecified),15*,4,-2,-1
CC(C)C#Cc1ccc2c(c1)O[C@@H](CN(C)C(=O)c1ccccn1)[C@H](C)CN([C@H](C)CO)S2(=O)=O,6,·,·,-4
C[C@@H]1CN([C@H](C)CO)S(=O)(=O)c2ccc(C#CC3(O)CCCC3)cc2O[C@H]1CN(C)C(=O)c1cccnc1,27*,·,·,0
COc1ccc(S(=O)(=O)Nc2cccc3c2O[C@@H](CN(C)S(=O)(=O)c2c(C)noc2C)[C@H](C)CN([C@@H](C)CO)C3=O)cc1,5,·,·,2
C/C=C/c1ccc2c(c1)O[C@@H](CN(C)C(=O)NC1CCCCC1)[C@H](C)CN([C@H](C)CO)S2(=O)=O,4,·,·,1
COc1ccc2c3c(n(C)c2c1)[C@H](CO)N(S(C)(=O)=O)CC31CN(C(=O)C2CCC2)C1,0,·,·,-3
O=C(NC1CC1)c1cccc2c1C(=O)c1ccc(N3CCC(N4CCCCC4)CC3)cc1S2(=O)=O,17*,·,·,-6
C[C@@H]1CN([C@@H](C)CO)S(=O)(=O)c2ccc(C#CC3CC3)cc2O[C@H]1CN(C)Cc1ccccc1F,11,·,·,0
C[C@H]1CN([C@@H](C)CO)C(=O)c2cc(NS(=O)(=O)c3ccc(Cl)cc3)ccc2O[C@H]1CN(C)C(=O)NC1CCCCC1,0,·,·,1
CC=Cc1ccc2n(c1=O)C[C@@H]1[C@@H](CO)[C@H](C(=O)NCCc3ccncc3)N(CCC(F)(F)F)[C@H]21 (mixture of isomers),-5,·,·,0
